Calls of active or inactive are those of the source.
Columns and labels:
[1] = system: PRMT1 (protein arginine N-methyltransferase 1); assay: PRMT1 binders on small-molecule microarrays, primary screen, biochemical, small-molecule microarray, 635 nm fluorescence (AID 1088); settings: small-molecule microarray binding, higher = more signal;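 note: binding of Prmt1 protein to compounds spotted on small-molecule microarray slides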
[2] = yeast growth modulation, basal conditions, primary screen, YJM789 clinical isolate, OD600, 24 h (AID 1089);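 note: growth of clinical yeast isolate S. cerevisiae YJM 789 seeded 1000 cells per well; test concentration not given here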; settings: S. cerevisiae YJM789 growth, higher = more signal, called active from +8 up or from −8 down
[3] = fission yeast growth modulation, primary screen, strain 972, OD600, 24 h, no modulator (AID 1090);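 note: basal condition with compound alone and no growth modifier present; test concentration not given here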; settings: S. pombe 972 growth, higher = more signal, called active from +8 up or from −8 down
[4] = S. cerevisiae growth modulation with rapamycin, primary screen, strain BY4716, OD600, 96 h (AID 1091); settings: higher = more signal, called active from +8 up or from −8 down; note: test concentration not given here
[5] = target: Torsin-1A-interacting protein 2 (Homo sapiens) (UniProt Q8NFQ8); assay: LULL1 binders on small-molecule microarray, primary screen, cell lysate, human LULL1 lysate, 635/667 nm fluorescence (AID 1092); settings: hLULL1 lysate binding, 635 nm fluorescence, higher = more signal;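 note: probe is lysate of COS7 cells overexpressing human LULL1; score merges per-feature 667 nm fluorescence with signal-to-noise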
[6] = E. coli growth modulation, two-sided OD650, primary screen, E. coli filamentation project, strain DRC41, 24 h (AID 1093); settings: OD650, 24 h, higher = more signal, called active from +8 up or from −8 down;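 note: MC1000 strain lacking acrAB efflux and sulA so SOS filamentation is blocked; test concentration not given here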
[7] = small-molecule microarray binders of probe aLefty2, primary screen, biochemical, biotinylated probe, 635/667 nm fluorescence (AID 1094); settings: higher = more signal;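 note: score merges spot fluorescence near 667 nm with spot signal-to-noise ratio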
[8] = system: Noggin (protein binding on small-molecule microarray); assay: Noggin binders on small-molecule microarray, primary screen, biochemical, 635/667 nm fluorescence (AID 1095); settings: 635 nm fluorescence, higher = more signal;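 note: score merges 667 nm feature fluorescence with signal to noise over triplicate slides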
[9] = target: Neurogenic locus notch homolog protein 3 (Homo sapiens) (UniProt Q9UM47); assay: NOTCH3 binders on small-molecule microarray, primary screen, biochemical, 635/667 nm fluorescence (AID 1096); settings: NOTCH3 binding, 635 nm fluorescence, higher = more signal
[10] = small-molecule microarray binders of probe aEGFR, primary screen, biochemical, biotinylated probe, 635/667 nm fluorescence (AID 1097); settings: higher = more signal;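 note: probe is a biotinylated anti-EGFR antibody binding compounds printed on slides; score combines fluorescence near 667 nm and signal to noise of each spot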
[11] = system: Plasmodium falciparum Sir2 (PF13_0152, Sir2A); assay: pfSir2 binders on small-molecule microarrays, primary screen, biochemical, small-molecule microarray, 635 nm fluorescence (AID 1098); settings: small-molecule microarray binding, fluorescence 635 nm; higher = more signal;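 note: score merges spot fluorescence intensity with its signal-to-noise ratio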
[12] = small-molecule microarray binders of probe aDKK1, primary screen, biochemical, biotinylated probe, 635/667 nm fluorescence (AID 1099); settings: higher = more signal;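 note: score merges 667nm spot fluorescence with signal to noise across triplicate slides; reference of the scale not given here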
[13] = small-molecule microarray binders of probe aCHRDL2, primary screen, biochemical, biotinylated probe, 635/667 nm fluorescence (AID 1100); settings: higher = more signal
[14] = splicing luciferase reporter signal modulators, primary screen, spliceosome inhibition project, cell-based, HEK293, splice +/- reporter (AID 1101); settings: luminescence, 24 h, higher = more signal, called active from +8 up or from −8 down;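 note: HEK293 cells carrying a splicing-competent luciferase reporter gene; test concentration not given here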
[15] = target: Fibroblast growth factor 10 (Homo sapiens) (UniProt O15520); assay: FGF10 binders on small-molecule microarrays, primary screen, biochemical, small-molecule microarray, 635 nm fluorescence (AID 1102); settings: FGF10 binding, fluorescence 635 nm, higher = more signal
[16] = system: glycogen synthase kinase-3 (GSK3A per assay name; protocol says GSK3B); assay: GSK3 binders on small-molecule microarrays, primary screen, biochemical, small-molecule microarray, 635 nm fluorescence, GSK3A (AID 1103); settings: small-molecule microarray binding, fluorescence 635 nm; higher = more signal; note: the record names both GSK3A and GSK3B
[17] = target: Epidermal growth factor receptor (Homo sapiens) (UniProt P00533); assay: EGFR binders on small-molecule microarrays, primary screen, biochemical, small-molecule microarray, 635 nm fluorescence (AID 1104); settings: EGFR binding, higher = more signal;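 note: score merges 667 nm emission intensity with spot signal to noise over triplicate slides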
[18] = target: Follistatin-related protein 3 (Homo sapiens) (UniProt O95633); assay: FSTL3 binders on small-molecule microarrays, primary screen, biochemical, small-molecule microarray, 635 nm fluorescence (AID 1105); settings: FSTL3 binding, higher = more signal;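 note: score merges emission near 667 nm and signal to noise per printed spot across three slides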
[19] = target: Dickkopf-related protein 1 (Homo sapiens) (UniProt O94907); assay: DKK1 binders on small-molecule microarrays, primary screen, biochemical, small-molecule microarray, 635 nm fluorescence scan (AID 1106); settings: DKK1 binding, higher = more signal;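 note: score merges emission near 667 nm with signal to noise over three replicate slides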
[20] = system: Inhibin beta A chain (activin A); assay: INHBA (activin A) binders on microarrays, primary screen, biochemical, small-molecule microarray, 635 nm fluorescence scan (AID 1107); settings: small-molecule microarray binding, higher = more signal;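 note: mouse activin A protein probed at 4.33 µg/mL on printed slides; score merges bound-protein fluorescence near 667 nm with spot signal-to-noise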

Neurogenic locus notch homolog protein 3 (Homo sapiens), sequence (Q9UM47 whole entry, looked up): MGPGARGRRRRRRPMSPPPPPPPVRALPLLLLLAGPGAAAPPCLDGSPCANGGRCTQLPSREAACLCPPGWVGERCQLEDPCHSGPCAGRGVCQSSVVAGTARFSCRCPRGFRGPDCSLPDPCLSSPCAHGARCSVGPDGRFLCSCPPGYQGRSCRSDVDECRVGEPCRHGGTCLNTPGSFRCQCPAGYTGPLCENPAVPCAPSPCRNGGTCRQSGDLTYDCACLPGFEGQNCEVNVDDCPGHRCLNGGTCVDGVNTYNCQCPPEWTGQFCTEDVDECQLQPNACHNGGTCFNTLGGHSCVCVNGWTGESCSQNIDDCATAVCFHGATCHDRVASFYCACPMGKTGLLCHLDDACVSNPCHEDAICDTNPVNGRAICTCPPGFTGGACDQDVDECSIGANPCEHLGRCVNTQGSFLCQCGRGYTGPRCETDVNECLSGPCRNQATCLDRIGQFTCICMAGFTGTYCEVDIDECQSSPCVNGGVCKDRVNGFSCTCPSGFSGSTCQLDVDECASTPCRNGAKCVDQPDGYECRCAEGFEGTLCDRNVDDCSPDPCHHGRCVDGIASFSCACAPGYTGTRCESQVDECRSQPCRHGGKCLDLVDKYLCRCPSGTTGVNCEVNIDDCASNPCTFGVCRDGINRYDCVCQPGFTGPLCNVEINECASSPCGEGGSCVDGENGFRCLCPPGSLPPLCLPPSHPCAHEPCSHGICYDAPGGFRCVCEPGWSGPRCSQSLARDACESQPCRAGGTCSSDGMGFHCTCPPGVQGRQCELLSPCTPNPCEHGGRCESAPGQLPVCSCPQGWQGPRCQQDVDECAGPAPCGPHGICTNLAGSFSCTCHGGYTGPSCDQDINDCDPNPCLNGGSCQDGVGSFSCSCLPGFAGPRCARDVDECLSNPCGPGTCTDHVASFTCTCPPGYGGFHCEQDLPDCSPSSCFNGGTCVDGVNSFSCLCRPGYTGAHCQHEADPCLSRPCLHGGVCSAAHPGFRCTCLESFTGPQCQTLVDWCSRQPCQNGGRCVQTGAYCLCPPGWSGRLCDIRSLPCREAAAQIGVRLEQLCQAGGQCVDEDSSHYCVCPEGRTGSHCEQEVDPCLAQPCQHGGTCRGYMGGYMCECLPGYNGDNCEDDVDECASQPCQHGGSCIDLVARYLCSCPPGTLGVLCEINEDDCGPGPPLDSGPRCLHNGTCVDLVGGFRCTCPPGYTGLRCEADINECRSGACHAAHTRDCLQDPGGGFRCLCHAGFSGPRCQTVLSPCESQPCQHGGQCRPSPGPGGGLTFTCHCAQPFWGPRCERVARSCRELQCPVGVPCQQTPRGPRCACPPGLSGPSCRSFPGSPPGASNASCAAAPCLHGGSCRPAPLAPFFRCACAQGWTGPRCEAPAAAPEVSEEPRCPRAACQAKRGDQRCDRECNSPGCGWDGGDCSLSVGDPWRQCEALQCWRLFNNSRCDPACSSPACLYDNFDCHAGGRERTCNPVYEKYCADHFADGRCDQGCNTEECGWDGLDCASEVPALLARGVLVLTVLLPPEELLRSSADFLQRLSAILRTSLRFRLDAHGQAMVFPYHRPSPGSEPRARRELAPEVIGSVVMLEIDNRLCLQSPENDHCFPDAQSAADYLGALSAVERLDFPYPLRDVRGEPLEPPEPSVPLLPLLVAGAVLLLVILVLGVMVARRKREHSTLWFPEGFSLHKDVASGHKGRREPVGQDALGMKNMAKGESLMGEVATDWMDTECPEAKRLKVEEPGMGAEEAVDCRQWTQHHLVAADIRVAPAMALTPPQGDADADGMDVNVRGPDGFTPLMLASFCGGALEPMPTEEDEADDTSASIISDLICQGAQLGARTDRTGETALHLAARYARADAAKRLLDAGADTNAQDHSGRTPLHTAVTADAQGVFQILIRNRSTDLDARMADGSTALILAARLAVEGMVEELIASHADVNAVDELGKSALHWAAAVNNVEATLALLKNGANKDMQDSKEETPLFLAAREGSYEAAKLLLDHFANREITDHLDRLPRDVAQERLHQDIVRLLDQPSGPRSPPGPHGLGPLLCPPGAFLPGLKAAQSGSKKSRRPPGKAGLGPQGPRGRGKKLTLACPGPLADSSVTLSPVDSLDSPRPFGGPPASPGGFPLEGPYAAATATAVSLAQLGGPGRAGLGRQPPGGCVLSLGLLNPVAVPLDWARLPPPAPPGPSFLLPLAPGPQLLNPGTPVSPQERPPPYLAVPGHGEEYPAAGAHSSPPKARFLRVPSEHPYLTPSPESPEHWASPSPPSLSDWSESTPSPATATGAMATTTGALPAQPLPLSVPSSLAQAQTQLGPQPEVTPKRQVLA
Dickkopf-related protein 1 (Homo sapiens), sequence (O94907 whole entry, looked up): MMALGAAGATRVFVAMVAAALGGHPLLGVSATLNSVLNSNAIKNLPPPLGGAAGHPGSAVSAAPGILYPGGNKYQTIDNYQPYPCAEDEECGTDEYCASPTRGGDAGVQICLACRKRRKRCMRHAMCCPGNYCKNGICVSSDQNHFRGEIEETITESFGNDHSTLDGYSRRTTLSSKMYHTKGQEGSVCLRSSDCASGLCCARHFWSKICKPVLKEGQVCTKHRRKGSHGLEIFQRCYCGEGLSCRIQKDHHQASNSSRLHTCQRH
Epidermal growth factor receptor (Homo sapiens), sequence (P00533 whole entry, looked up): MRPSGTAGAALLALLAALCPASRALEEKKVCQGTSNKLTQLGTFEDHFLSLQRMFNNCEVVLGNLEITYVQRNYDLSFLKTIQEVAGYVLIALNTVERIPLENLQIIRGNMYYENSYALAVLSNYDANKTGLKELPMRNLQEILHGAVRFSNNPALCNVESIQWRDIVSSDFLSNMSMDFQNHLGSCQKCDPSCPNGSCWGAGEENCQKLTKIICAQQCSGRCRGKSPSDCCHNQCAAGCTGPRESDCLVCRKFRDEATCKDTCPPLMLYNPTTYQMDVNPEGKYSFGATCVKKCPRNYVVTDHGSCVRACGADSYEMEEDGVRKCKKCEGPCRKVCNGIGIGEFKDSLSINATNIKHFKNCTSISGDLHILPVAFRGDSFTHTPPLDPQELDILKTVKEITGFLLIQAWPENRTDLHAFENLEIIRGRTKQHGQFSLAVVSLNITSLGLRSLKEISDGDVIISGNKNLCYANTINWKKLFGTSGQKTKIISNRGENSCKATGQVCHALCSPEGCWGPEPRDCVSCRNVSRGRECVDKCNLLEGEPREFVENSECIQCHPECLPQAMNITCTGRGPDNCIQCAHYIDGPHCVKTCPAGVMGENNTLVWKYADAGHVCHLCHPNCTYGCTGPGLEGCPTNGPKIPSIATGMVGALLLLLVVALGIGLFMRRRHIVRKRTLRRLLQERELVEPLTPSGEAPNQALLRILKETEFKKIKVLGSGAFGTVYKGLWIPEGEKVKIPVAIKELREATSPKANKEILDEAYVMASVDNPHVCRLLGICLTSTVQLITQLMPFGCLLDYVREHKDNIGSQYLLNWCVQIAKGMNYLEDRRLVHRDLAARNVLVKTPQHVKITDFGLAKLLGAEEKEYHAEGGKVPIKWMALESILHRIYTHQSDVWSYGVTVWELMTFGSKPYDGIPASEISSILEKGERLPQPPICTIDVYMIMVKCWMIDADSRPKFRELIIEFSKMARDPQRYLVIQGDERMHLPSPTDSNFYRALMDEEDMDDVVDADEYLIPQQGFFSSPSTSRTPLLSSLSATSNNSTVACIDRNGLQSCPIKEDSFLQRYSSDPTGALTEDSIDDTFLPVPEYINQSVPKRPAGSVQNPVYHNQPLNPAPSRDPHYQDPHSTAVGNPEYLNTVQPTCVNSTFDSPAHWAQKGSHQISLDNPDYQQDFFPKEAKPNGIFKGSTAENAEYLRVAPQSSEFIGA
Follistatin-related protein 3 (Homo sapiens), sequence (O95633 whole entry, looked up): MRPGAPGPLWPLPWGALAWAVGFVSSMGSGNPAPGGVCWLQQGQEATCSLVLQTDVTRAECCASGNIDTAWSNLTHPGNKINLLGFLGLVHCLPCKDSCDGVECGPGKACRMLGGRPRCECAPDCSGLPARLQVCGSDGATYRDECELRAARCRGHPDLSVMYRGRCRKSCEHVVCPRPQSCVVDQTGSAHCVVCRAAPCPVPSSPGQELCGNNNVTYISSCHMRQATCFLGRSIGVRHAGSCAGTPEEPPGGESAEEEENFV
Fibroblast growth factor 10 (Homo sapiens), sequence (O15520 whole entry, looked up): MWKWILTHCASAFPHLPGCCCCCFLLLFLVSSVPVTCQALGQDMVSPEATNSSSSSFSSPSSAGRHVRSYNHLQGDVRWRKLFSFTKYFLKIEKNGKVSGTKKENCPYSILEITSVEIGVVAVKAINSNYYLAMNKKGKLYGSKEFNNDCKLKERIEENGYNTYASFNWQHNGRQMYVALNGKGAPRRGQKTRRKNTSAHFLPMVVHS
Torsin-1A-interacting protein 2 (Homo sapiens), sequence (Q8NFQ8 whole entry, looked up): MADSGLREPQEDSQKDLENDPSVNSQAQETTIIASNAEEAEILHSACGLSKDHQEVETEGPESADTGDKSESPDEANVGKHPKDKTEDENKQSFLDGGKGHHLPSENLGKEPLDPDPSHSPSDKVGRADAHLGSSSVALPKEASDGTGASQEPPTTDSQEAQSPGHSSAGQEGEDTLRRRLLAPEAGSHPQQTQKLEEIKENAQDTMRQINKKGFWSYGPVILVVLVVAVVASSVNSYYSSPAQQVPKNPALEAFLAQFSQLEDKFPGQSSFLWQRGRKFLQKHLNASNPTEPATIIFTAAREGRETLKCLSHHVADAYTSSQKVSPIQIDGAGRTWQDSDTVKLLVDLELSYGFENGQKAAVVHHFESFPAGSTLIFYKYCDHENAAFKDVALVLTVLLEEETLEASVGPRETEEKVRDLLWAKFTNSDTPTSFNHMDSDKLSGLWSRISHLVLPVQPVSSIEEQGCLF

Structure (SMILES)	composite z-score [1]	z-score [2]	z-score [3]	z-score [4]	composite z-score [5]	z-score [6]	composite z-score [7]	composite z-score [8]	composite z-score [9]	composite z-score [10]	composite z-score [11]	composite z-score [12]	composite z-score [13]	z-score [14]	composite z-score [15]	composite z-score [16]	composite z-score [17]	composite z-score [18]	composite z-score [19]	composite z-score [20]
C=C(COC)/C(=C/C[C@H](OC(=O)c1ccncc1)c1cccc(OCCO)c1)c1cc(C(=O)OC)ccc1OC	1.48	0.447 (inactive)	-1.01 (inactive)	-0.429 (inactive)	1.95	0.973 (inactive)	-0.128	0.604	0.679	-0.139	0.901	-0.0771	0.195	-0.147 (inactive)	0.837	-0.208	-0.353	0.0001	-0.0833	0.533
O=C1O[C@H](c2ccccc2)[C@H](c2ccccc2)N2[C@H]1[C@@H](C(=O)O)[C@]1(C(=O)Nc3ccc(C#CC4=CCCCC4)cc31)[C@H]2c1ccc(OCCO)cc1	1.54	2.1 (inactive)	1.14 (inactive)	-0.1 (inactive)	3.06	-0.413 (inactive)	-0.0104	1.34	1.1	-0.0657	1.43	-0.211	-0.701	-0.248 (inactive)	1.25	1.28	0.58	1.42	0.765	0.302
COc1ccc([Si](C)(C)[C@@H]2[C@@H](CC(=O)N3CCC[C@H]3CO)O[C@]3(C(=O)N(C)c4c(Br)cc(C)cc43)[C@H]2C)cc1	1.32	-1.69 (inactive)	-0.328 (inactive)	-0.827 (inactive)	2.52	-0.861 (inactive)	-0.0657	0.804	0.93	-0.0831	0.717	0.0781	0.0013	-0.778 (inactive)	0.801	0.889	0.35	1.42	1.1	0.809

From PubChem BioAssay
